Data on 93 molecules can be found in PubChem BioAssay AID463195 (Sanford-Burnham Center for Chemical Genomics, 2010).

In all, about 330,000 compounds went through this assay and about 4,600 (1.4%) were called active. The list comes from a sample in which actives are over-represented; it also holds similar structures and randomly drawn compounds. Unmarked numbers belong to inactive results.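 The calls were made as follows: active = inhibition of 40% or more at the single tested concentration; inactive = the rest.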

A word on the inhibition: it is the drop in the measured response relative to a control, in per cent.

This assay is described as follows: growth inhibitors of isogenic TIM10 control yeast, primary screen, counter-screen for tim10-1 yeast inhibitor project, luminescence, uHTS (AID 463195).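 Also: wild-type TIM10 isogenic control strain grown at permissive 25 °C; 0% = DMSO yeast wells and 100% = minimal medium wells without yeast.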 Particulars: S. cerevisiae TIM10 strain growth, BacTiter-Glo luminescence, 24 h; at 10 µM; active compounds read high.
Turning to `CCOC(=O)C1(C)NC(c2ccco2)C2C(=O)N(c3ccccc3)C(=O)C21` (stereo not drawn), the inhibition is -0.047%. As to `CC[C@@H]1Cc2cc(O)ccc2C2=C1c1ccc(O)cc1C[C@H]2CC`, the inhibition was 58.9% (active). The result for `Cc1cc(CNC(=O)c2cccc([N+](=O)[O-])c2)c2ccccc2n1` reads 8.64%. Consider `Cc1nc(-c2ccc(Cl)cc2)sc1C(=O)CBr`, for which the inhibition was 51.9% (active). With `O=Cc1c(Nc2ccccc2Cl)nc2ccccn2c1=O` the figure was 4.5%; with `Cc1ccc(Nc2nc(C)cc(C)c2C(N)=O)cc1`, 6.89%; with `Cc1c(NC(=O)Nc2ccccc2Cl)sc(=S)n1C`, 2.45%. As to `C=CCO/N=C(\C)c1c(O)c(C)c(-c2ccccc2)n(-c2ccccc2)c1=O`, the inhibition is 30.7%. The result for `COc1ccc2nc(N3CCN(C(=O)c4ccc([N+](=O)[O-])o4)CC3)sc2c1` reads 43.2% (active); that for `O=C(c1cc(COc2cccc(C(F)(F)F)c2)on1)N1CCSCC1`, 19.8%.

Take `Cc1cc(NCc2ccco2)n2c(nc3ccccc32)c1C#N`: the inhibition was -0.142%. With `CC1(C)CC(=O)C=C(NCCN2CCNCC2)C1` the figure was 5.33%; with `Cc1oc2c(c1C(=O)N1CCOCC1)C(=O)c1ccccc1C2=O`, 46.1% (active); with `CCOc1c(OC)cccc1C(=O)NCC1(c2ccccc2)CCCC1`, 27.6%. With `COc1ccc(NS(=O)(=O)c2ccc(F)cc2F)cn1` the figure was -5.52%. The result for `CC(NC(=S)Nc1ccccc1)C1COc2ccccc2O1` (stereo not drawn) reads 47.6% (active); that for `CCCc1[nH]nc2c1C(c1ccc(OC(=O)c3ccco3)cc1)C(C#N)=C(N)O2` (stereo not drawn), 3.44%.

In the case of `CN1CCN(S(=O)(=O)c2cccc(C(=O)Nc3sccc3C#N)c2)CC1`, the inhibition was -3.26%. With `Cc1ccc(C)c(NC2=NCC(=O)N2c2ccc3c(c2)OCCO3)c1` the figure was 2.39%. Regarding `CCCCn1c(=O)c(CCC(=O)OCC(=O)Nc2ccc(C)c(Cl)c2)nc2ccccc21`, the inhibition is -6.83%. With `O=C(Nc1ccccc1Cl)/C(Cl)=C(\Cl)S(=O)c1ccccc1` (stereo not drawn) the figure was 86.7% (active).

For the molecule `CN(C)CCCN(C(=O)c1ccc(S(=O)(=O)N2CCCCCC2)cc1)c1nc2ccc(Br)cc2s1`, the inhibition is 34.5%. With `Cn1ccnc1SCC(=O)Nc1ccc2c(c1)OCCO2` the figure was 8.81%; with `Cc1ccc2nc(Nc3ncc4c(n3)CC(C)(C)CC4=O)nc(C)c2c1`, 5.07%. For `CCOC(=O)c1sc2nc(C)nc(Nc3ccc(OC)c(OC)c3)c2c1C`, the inhibition is -3.77%.

`CCC12CN3CC(CC)(CN(C1)C31C(=O)N(C)c3ccc(C)cc31)C2=O` (stereo not drawn): the inhibition is -4.81%. Regarding `CCOCCn1[nH]c2ccccc2c1=O`, the inhibition is 2.98%. Regarding `Cc1cc(C)cc(NC(=S)NCCc2c[nH]c3ccccc23)c1`, the inhibition was 40.6% (active).

As to `O=C(c1ccc2nc(N3CCOCC3)sc2c1)N1CCN(c2ccc(Cl)cc2)CC1`, the inhibition is 39.5%. As for `O=C(OCC(=O)N(CCc1ccccc1)Cc1ccccc1)c1ccccc1[N+](=O)[O-]`, the inhibition is 6.8%.

For the molecule `Fc1ccccc1/C=C1\CCCC2=C1Nc1ncnn1C2c1ccccc1F` (stereo not drawn), the inhibition was 48.1% (active). With `N#Cc1cccc(Nc2c3c(nc4ccccc24)CCCC3)c1` the figure was 22.5%; with `CCC(C)(C)NC(=O)CN(Cc1cccs1)C(=O)CNS(=O)(=O)c1ccc(F)cc1`, 3.15%; with `Cc1cccc(/C=N/NC(=O)CNc2cccc3ccccc23)n1`, 8.82%. Take `O=C(Nc1cccc(NC(=O)N2CCN(c3ccccc3)CC2)c1)N1CCN(c2ccccc2)CC1`: the inhibition was -4.11%. For `Cc1ccccc1S(=O)(=O)Cc1ccc(C(=O)NCCN2CCCCC2C)o1` (stereo not drawn), the inhibition is -4.28%. Consider `O=C(c1snnc1-c1ccccc1)N1CCOCC1`, for which the inhibition is 15.4%. Consider `CCO[C@@H]1OC(C(N)=O)=C[C@H](c2ccc(Br)cc2)[C@H]1CCCO`, for which the inhibition was -4.73%. Turning to `COc1cc([N+](=O)[O-])ccc1NC(=O)COC(=O)CCOc1ccc(C)cc1`, the inhibition was 49% (active). Consider `COc1ccc(N2C(=O)C(CC(=O)Nc3ccc(F)cc3)N(CCc3cccs3)C2=O)cc1` (stereo not drawn), for which the inhibition is 27.1%. With `C=CCNC(=S)NNC(=O)COc1c(Cl)cc(Cl)cc1Cl` the figure was 57.7% (active); with `COc1ccc(C(=O)ON=C2c3ccccc3-c3ccccc32)cc1OC`, 18%; with `CN(CC(=O)Nc1ccc(OC(F)F)cc1)S(=O)(=O)/C=C/c1ccccc1`, 15.2%. For the molecule `N/C(=N\OC(=O)c1cc(-c2ccccc2)nc2ccccc12)c1ccncc1`, the inhibition was 61.8% (active).

In the case of `COc1ccccc1CNC(=O)COc1ccc(C)nc1[N+](=O)[O-]`, the inhibition is 9.85%. The result for `Cc1cc(C)c(S(=O)(=O)N2CCC(C(=O)OCc3c(C)noc3C)CC2)c(C)c1` reads 8.76%; that for `COc1ccc(NC(=S)NCCN2CCC(C)CC2)cc1`, 4.83%. The result for `O=C(O)c1ccc(N/N=C/c2cn(-c3ccccc3)nc2-c2cccs2)cc1` reads 56.3% (active). Consider `Cc1cc(C)c2c(-c3ccc(F)cc3)c(C#N)c(=O)n(C)c2n1`, for which the inhibition is 11.3%.

`C/C(=N\NC(=O)C1(C)CC1(Br)Br)c1ccc(C)cc1C` (stereo not drawn): the inhibition is 10%. Take `CCN(CC)CCN(C(=O)c1ccc(S(=O)(=O)N2CCOCC2)cc1)c1nc2cc3c(cc2s1)OCCO3`: the inhibition was 41% (active). For `CC(C)NC(=O)/C(C#N)=C\c1ccc(N(C)C)c(Br)c1`, the inhibition is 55.1% (active).

Take `C/C(=N\Nc1ccc([N+](=O)[O-])cc1)c1ccc(-n2nncc2C(C)(C)C)cc1`: the inhibition was 8.53%.

As for `Cc1nnc(SC(C(=O)Nc2cc(Cl)cc(Cl)c2)c2ccccc2)[nH]c1=O` (stereo not drawn), the inhibition is 14.3%. Take `Cc1cc(SCc2c(F)cccc2Cl)nc(=O)[nH]1`: the inhibition was 9.07%. As for `C[C@@H]1C(c2ccc(F)cc2)=NN(c2ccc(Br)cc2)[C@H]1C(=O)N1CCOC1=O`, the inhibition was 44.2% (active). The result for `O=C(NOCc1ccccc1)c1cccc([N+](=O)[O-])c1` reads 0.85%.

In the case of `CCN(C(=O)COc1ccc(C(=O)c2ccccc2)cc1)c1ccccc1`, the inhibition was 16.5%.

Turning to `COC(=O)c1c(NC(=O)COc2ccc(Cl)cc2Cl)sc2c1CC(C)(C)NC2(C)C`, the inhibition was 41.3% (active). With `O=C(OCCO)c1cc(Cl)c(C(=O)OCCO)cc1Cl` the figure was -2.48%. The result for `O=C(NCc1ccc(F)cc1)C1CCN(C(=O)Nc2ccc(F)cc2)CC1` reads -14%; that for `O=C(Nc1ccccc1)c1ccc(NC(=O)c2cccs2)cc1`, -10.3%. Consider `CC(=O)Nc1ccc(N2C(=O)C3C4C=CC(CC4)C3C2=O)cc1` (stereo not drawn), for which the inhibition is 3.72%.

`COc1ccccc1C(=O)Nc1nc2nc(-c3ccccc3)cc(=O)n2[nH]1`: the inhibition was -9.51%. Take `CCOC(=O)c1c(NC(=O)c2ccc(S(=O)(=O)N(C)CC3CCCO3)cc2)sc2c1CC(C)(C)NC2(C)C` (stereo not drawn): the inhibition was -10.5%. The result for `O=S(=O)(Nc1cccc(Oc2ccc(Cl)cc2)n1)c1ccc(F)cc1` reads 37.9%; that for `COc1ccc(C(CNC(=O)COc2ccccc2OC)N2CCCCC2)cc1` (stereo not drawn), 0.651%. For the molecule `CCC(C)(C)NC(=O)CN(C(=O)CCC(=O)Nc1cc(C)ccn1)c1ccc2c(c1)OCCO2`, the inhibition is 17.4%. Regarding `Oc1ccccc1C1=NN(c2ccccc2)C(c2ccccc2)C1` (stereo not drawn), the inhibition is 49% (active). With `O=C(CN1CCN(C(=O)c2cccc(F)c2)CC1)Nc1ccccc1F` the figure was -0.2%; with `COc1ccc(/C=N/Nc2ccccc2C(=O)O)cc1`, 13.9%; with `CCCCN(CCCC)CC(O)Cn1c2ccccc2c(=O)c2ccccc21` (stereo not drawn), -7.98%. With `O=C(N/N=C/c1cccc(OCc2ccccc2)c1)c1ccc(Br)o1`, the inhibition was 26.3%. The result for `CC(C)(C)C1CCC(=NNC(=O)c2cc(-c3ccccc3)n[nH]2)CC1` (stereo not drawn) reads -10.2%; that for `O=[N+]([O-])c1cc([N+](=O)[O-])c(Oc2cc(F)cc(F)c2F)cc1NN1CCCCC1`, -1.5%. With `CCN(C(=O)COC(=O)CCOc1cccc(C)c1)c1c(N)n(Cc2ccccc2)c(=O)[nH]c1=O` the figure was -2.83%; with `Cn1c(-c2sc3cc(C(F)(F)F)cnc3c2-c2ccccc2)n[nH]c1=S`, -3.83%; with `CN(C)C(=O)CCc1ccc2c3c([nH]c2c1)[C@]1(CCc2ccccc2)[C@@H](C(=O)N2CCCCC2)C[C@H](CC(=O)NCCC2=CCCCC2)C(=O)N1CC3`, -1.38%.

As to `COc1ccc(Nc2nc(N)nc(CSC(=S)N3CCC(C)CC3)n2)cc1`, the inhibition is 44.5% (active). The result for `Cc1ccc(-c2noc(CSc3nnc(-c4cccs4)n3C)n2)cc1` reads 12.3%.

For the molecule `CC1=CC=CN2C1=NC(=O)CC2(C)C(=O)N(CC(=O)NC1CCCC1)c1ccccc1C` (stereo not drawn), the inhibition was -13.9%. The result for `Cc1cccc(-c2nc3ccc(C(=O)NCCN4CCN(C)CC4)cc3nc2-c2cccc(C)c2)c1` reads 11.7%; that for `COc1ccc(/C=C(\C#N)C(=O)OCC(=O)N(C)C2CCS(=O)(=O)C2)cc1` (stereo not drawn), 4.8%; that for `CC(C)(C)c1ccc(CN2C(=O)c3ccccc3S2(=O)=O)cc1`, 11%.

As to `CC(C)NS(=O)(=O)c1ccc(CCC(=O)N2CCOCC2)cc1`, the inhibition was -1.05%. Take `S=C(NNC(=S)NC1CC2C=CC1C2)NC1CC2C=CC1C2` (stereo not drawn): the inhibition was 11.5%. The result for `CCn1c(=O)c(C(=O)NCc2ccc3c(c2)OCO3)c(O)c2ccccc21` reads -11.9%; that for `Cc1cc(C(=O)NNC(=O)CCC2CCCCC2)c(C)o1`, -5.54%. The result for `O/N=C(\c1ccc2c(c1)OCCO2)C1CCCCC1` reads 3.12%; that for `Cc1ccc(NS(=O)(=O)c2ccc3c(c2)n(C)c(=O)c(=O)n3C)c(C)c1`, -2%; that for `COc1ccc(S(=O)(=O)N2CCN(C(C)C(=O)Nc3ccc(C(C)C)cc3)CC2)cc1` (stereo not drawn), 44.9% (active). With `CCOC(=O)c1ccc(N2C(=O)CC(N3CC(C)OC(C)C3)C2=O)cc1` (stereo not drawn) the figure was 8.24%. Turning to `Cc1onc(C(=O)Nc2ccc3c(c2)OCO3)c1[N+](=O)[O-]`, the inhibition was -7.9%.
